Assay outcomes from PubChem.
KB-V1 cytotox: kills drug-selected multidrug resistant KB-V1 cells | Potency, µM (highest dose often 46.1 µM), hits mostly cytotoxic | 3.4% of 400,000 active | KB-V1 MDR cells viability, CellTiter-Glo, 72 h; note: % is set by controls: 0 for no effect and ±100 for the full control effect; nearly all actives have a fitted effect of over 60% in size
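Drug-selected KB-V1 cells, grown in DMEM lacking phenol red with 10% FBS, receive compound titrations; after three days at 37 degrees C, surviving cell ATP is quantified by CellTiter-Glo luminescence and responses normalized and curve-fitted.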
HT1080 IDH1KD tx: kills HT-1080 cells with IDH1 knockdown; HT-1080 IDH1 knockdown viability, ATP luminescence, 48 h; Potency, µM (highest dose often 46.1 µM), without a hit: top-dose activity, negative = toxicity, usual class: cytotoxic; 2% of 360,000 active;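 note: 0% = DMSO wells and -100% = cell-free medium wells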
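Using the IDH1-knockdown HT-1080 line run in the same batch and compound series as the NT line, viability after 48 h at 37 °C was determined by CellTiter-Glo luminescence and expressed as % activity.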
SW480 rerep: DNA re-replication induction in SW480 cells | SW480 DNA re-replication, Hoechst DNA content imaging, 48 h | Potency, µM (highest dose often 46.1 µM), for inactives: top-dose re-replication activation, hits mostly activators | 1.8% of 340,000 active | AID 624297; note: % of control where 0% means no effect; nearly all actives have a fitted effect of over 55% in size
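DNA re-replication was detected as more nuclei of elevated Hoechst intensity after 48 hr exposure to compound (23 nL pinned per well of 250 cells).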
KB-3-1 tox: kills parental KB-3-1 adenocarcinoma cells; KB-3-1 viability, CellTiter-Glo ATP luminescence, 72 h; Potency, µM (titrated, usually from 46.1 µM), hits mostly cytotoxic; 1.4% of 400,000 active; AID 1347075; note: % is set by controls: 0 for no effect and ±100 for the full control effect; nearly all actives have a fitted effect of over 60% in size
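Luminescent ATP read-out (CellTiter-Glo) measures survival of drug-naive KB-3-1 cells after 72 h compound exposure at 37 °C. Titration series was screened from lowest to highest concentration, with DMSO vehicle plates as background controls.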
HT1080NT lethal: kills 2HG-producing HT-1080-NT fibrosarcoma cells; HT-1080-NT fibrosarcoma viability, CellTiter-Glo ATP luminescence, 48 h; Potency, µM (top dose mostly 46.1 µM), without a hit: at the highest dose activity, negative = less viability, actives largely listed as cytotoxic; 1.6% of 360,000 active; AID 686970;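 note: NT is the 2HG producing partner of a matched IDH1 knockdown line; 0% = DMSO-treated cells and -100% = media-only wells without cells; nearly all actives have a fitted effect of over 55% in size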
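750 cells/well, RPMI + 5% FBS; 2 h settle, compound pin-transfer, 48 h at 37 degrees C. CellTiter-Glo 10 min RT, luminescence. Normalized to DMSO and media-only wells.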
MCF10A rereplic: induces DNA re-replication in MCF 10a normal breast cells | MCF 10A DNA re-replication, Hoechst nuclear intensity, 48 h | Potency, µM (series often up to 46.1 µM), for the others: top-dose activity, positive = re-replication, hits mostly activators | 2.9% of 350,000 active | AID 624296; note: % of control where 0% means no effect; nearly all actives have a fitted effect of over 50% in size
An asterisk follows results filed as active; [ ] = another dose, or the depositor's remark. Shown are actives, neighbours in structure and some others; about 7.9% of the full set was active somewhere. Calls come from the whole dose curve; as a rule, active = well fitted curve in the direction sought with a large enough effect; inconclusive = small, poorly fitted or top-dose-only effect, or another doubt; inactive = no such curve, though single readings can be large; an effect the other way counts as inactive or inconclusive. Potency is the fitted concentration of half-maximal effect.

Cc1nc2ncccn2c1-c1csc(NCc2ccco2)n1 was read as KB-V1 cytotox 16µM*, HT1080 IDH1KD tx -1%, SW480 rerep -17%, KB-3-1 tox inconclusive, HT1080NT lethal -11% and MCF10A rereplic 21%.
Screening Fc1ccc(-c2nc3ccc(Br)cn3c2Cc2ccccc2)cc1 returned KB-V1 cytotox inactive, HT1080 IDH1KD tx -4%, KB-3-1 tox 21µM* and HT1080NT lethal -1%.
For COc1ccc(OC)c(S(=O)(=O)N2CCCCC2C(=O)N2CCN(c3ccccn3)CC2)c1 (stereo not given) the results were KB-V1 cytotox 9.2µM*, HT1080 IDH1KD tx 15%, SW480 rerep inconclusive, KB-3-1 tox inactive, HT1080NT lethal 2% and MCF10A rereplic -22%.
`COc1cc2c(NC3CCN(C)CC3)nc(N3CCCCC3)nc2cc1OCCCN(C)C` gave KB-V1 cytotox inactive and KB-3-1 tox inconclusive.
`O=C(Nc1ccc(N2CCOCC2)cc1)Nc1ccc(Cl)c(Cl)c1` gave KB-V1 cytotox 18µM*, HT1080 IDH1KD tx inconclusive, SW480 rerep 0%, KB-3-1 tox inconclusive, HT1080NT lethal inconclusive and MCF10A rereplic -5%.
For COC(=O)c1c(-c2ccc(N(C)C)cc2)oc2c1C(OC)CCC2 (stereo not given) the results were KB-V1 cytotox inactive, HT1080 IDH1KD tx -25%, KB-3-1 tox inconclusive and HT1080NT lethal -10%.
`COc1ccc(/C=N/Nc2nc(-c3cccc(S(=O)(=O)N4CCCC4)c3)cs2)c(OC)c1` gave KB-V1 cytotox 2.6µM*, HT1080 IDH1KD tx -1%, SW480 rerep 14%, KB-3-1 tox 18µM*, HT1080NT lethal -15% and MCF10A rereplic inconclusive.
Screening COc1ccc(C(NC(=O)C2CCN(Cc3ccc(Oc4ccccc4)cc3)CC2)c2ccccn2)cc1 (stereo not given) returned KB-V1 cytotox inactive, HT1080 IDH1KD tx 23µM*, KB-3-1 tox inactive and HT1080NT lethal 15µM*.
Screening Cc1ccc(C)c(N2CCN(C(=O)CCCOc3cc(=O)n(C)c4ccccc34)CC2)c1 returned KB-V1 cytotox 8.2µM*, HT1080 IDH1KD tx inconclusive, SW480 rerep inconclusive, KB-3-1 tox inconclusive, HT1080NT lethal -51% and MCF10A rereplic inconclusive.
Screening COC(=O)C1=C(N)N(c2ccccc2F)C2=C(C(=O)CC(C)(C)C2)C1c1ccc(OC)c(OC)c1 (stereo not given) returned KB-V1 cytotox 4.6µM*, HT1080 IDH1KD tx -19%, SW480 rerep inconclusive, KB-3-1 tox inconclusive, HT1080NT lethal 0% and MCF10A rereplic 5%.
Screening O=C(O)c1cc(-c2ccccc2)nn1Cc1ccccc1 returned KB-V1 cytotox inactive and KB-3-1 tox inactive.
Screening COC(=O)C[C@@H]1C=C[C@@H](NC(=O)c2ccccc2F)[C@@H](CO)O1 returned KB-V1 cytotox inactive, HT1080 IDH1KD tx 14%, KB-3-1 tox inactive and HT1080NT lethal 29%.
For CC1CCCC(C)N1C(=O)CSc1nc2ncnc(N)c2[nH]1 (stereo not given) the results were KB-V1 cytotox inactive, HT1080 IDH1KD tx 5%, SW480 rerep 8.2µM*, KB-3-1 tox inactive, HT1080NT lethal 7% and MCF10A rereplic 6.5µM*.
CN(C)S(=O)(=O)c1cccc(C(=O)NCCNC(=O)c2cccc(S(=O)(=O)N(C)C)c2)c1 was read as KB-V1 cytotox inactive, HT1080 IDH1KD tx 5%, SW480 rerep -4%, KB-3-1 tox inactive, HT1080NT lethal 5% and MCF10A rereplic -14%.
`COc1ccc(/C=C/C(=O)Nc2nc3n(n2)C(c2ccccc2)C=C(c2ccc(Cl)cc2)N3)cc1` (stereo not given) gave KB-V1 cytotox inactive and KB-3-1 tox inactive.
`CCOC(=O)c1c(C)[nH]c(C(=O)N/N=C\c2ccccc2Cl)c1C` gave KB-V1 cytotox inconclusive, HT1080 IDH1KD tx 15µM*, KB-3-1 tox inconclusive, HT1080NT lethal inconclusive and MCF10A rereplic inconclusive.
`O=C(Nc1ccn(Cc2c(F)c(F)c(F)c(F)c2F)n1)c1ccc(COc2ccccc2Cl)cc1` gave KB-V1 cytotox inactive, HT1080 IDH1KD tx inconclusive, SW480 rerep 0%, KB-3-1 tox inconclusive, HT1080NT lethal 10%[9.24 µM] and MCF10A rereplic 20%.
Screening COc1cccc(-n2nnnc2SCC(=O)NC2CCCC2)c1 returned KB-V1 cytotox 21µM*, HT1080 IDH1KD tx -1%, SW480 rerep -2%, KB-3-1 tox inactive, HT1080NT lethal -3% and MCF10A rereplic 3%.
NC(Cc1ccc(F)cc1)c1csc(NC(=O)NC(c2ccccc2)c2ccccc2)n1 (stereo not given) was read as KB-V1 cytotox inconclusive, HT1080 IDH1KD tx 16µM*, KB-3-1 tox inconclusive and HT1080NT lethal 18µM*.
O=C(COc1cccc(Oc2ccccc2)c1)Nc1ccc(SC(F)F)cc1 was read as KB-V1 cytotox inactive, HT1080 IDH1KD tx inconclusive, SW480 rerep 7.3µM*, KB-3-1 tox inactive, HT1080NT lethal inconclusive and MCF10A rereplic 0.73µM*.
Screening COC(=O)C1=C/C=C\CN(C(c2ccccc2)c2ccccc2)/C=C\1C(=O)OC returned KB-V1 cytotox inconclusive, HT1080 IDH1KD tx -6%, KB-3-1 tox inconclusive and HT1080NT lethal -9%.
Screening COc1ccc(-c2cc(C(F)(F)F)nc(SCC(=O)NCCc3ccc(OC)c(OC)c3)n2)cc1 returned KB-V1 cytotox inactive and KB-3-1 tox inactive.
Cc1nn2c([nH]c(=O)c3ccccc32)c1C=O was read as KB-V1 cytotox inconclusive, HT1080 IDH1KD tx inconclusive, SW480 rerep inconclusive, KB-3-1 tox inactive, HT1080NT lethal 18µM* and MCF10A rereplic 28%.
For CN(c1cccc(NC(=O)c2ccccc2N(Cc2ccccc2)S(C)(=O)=O)c1)S(C)(=O)=O the results were KB-V1 cytotox inactive, HT1080 IDH1KD tx 5%, SW480 rerep 1%, KB-3-1 tox inactive, HT1080NT lethal 5% and MCF10A rereplic -4%.
For CCCc1c(-c2ccc(F)cc2F)ncn1Cc1ccccc1OC the results were KB-V1 cytotox inconclusive, HT1080 IDH1KD tx inconclusive, KB-3-1 tox inconclusive and HT1080NT lethal 18µM*.
For Cc1cc(C)n(-c2nc3ccccc3nc2Nc2ccc(Cl)c(Cl)c2)n1 the results were KB-V1 cytotox inactive and KB-3-1 tox inactive.
